This passage reports activation and Potency results from PubChem BioAssay (NCATS).

Molecules are shown by their SMILES. Several values for one entry are separate records, joined by “and”; a condition that tells them apart may be missing. Identical values can stand only once. Results filed as inconclusive are left out. Activity calls are given as the source filed them. The call rests on the fitted dose curve; in most records, active means well fitted activation curve with a large enough effect; inconclusive means small, poorly fitted or top-dose-only effect; inactive means no such curve, though single readings can be large or run the other way.
Potency means the concentration at half of the fitted maximal effect.

Sequence of Cellular tumor antigen p53 (Homo sapiens) (P04637 whole entry, looked up): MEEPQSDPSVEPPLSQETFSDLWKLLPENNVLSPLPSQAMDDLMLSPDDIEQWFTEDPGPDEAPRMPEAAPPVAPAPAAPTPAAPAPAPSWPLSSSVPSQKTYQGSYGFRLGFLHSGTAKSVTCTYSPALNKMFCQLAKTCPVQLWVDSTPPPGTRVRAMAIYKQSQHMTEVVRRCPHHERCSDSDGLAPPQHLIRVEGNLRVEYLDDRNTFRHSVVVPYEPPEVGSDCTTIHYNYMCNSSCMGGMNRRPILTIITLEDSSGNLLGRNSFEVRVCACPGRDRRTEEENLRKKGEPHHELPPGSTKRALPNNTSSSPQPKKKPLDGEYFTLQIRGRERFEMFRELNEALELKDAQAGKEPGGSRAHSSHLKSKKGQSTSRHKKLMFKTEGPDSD

In the experiment the target is Cellular tumor antigen p53 (Homo sapiens) (UniProt P04637). As to the kind of experiment: Primary qHTS for small molecule compounds that upregulate eGFP-tagged delta133p53alpha (in N-terminal) cells. (AID 2060322). Further: nearly all actives have a fitted effect of over 75% in size.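 On activation: series mostly up to about 56 µM; 0% = DMSO vehicle and 100% = reference activator.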 The conditions noted are these: NCI-H358 eGFP-delta133p53alpha fluorescence, 24 h; activation: hits give high values. An outline of the steps:
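NCI-H358 cells pre-induced 24 h with 10 ng/ml doxycycline to express N-terminal eGFP-delta133p53alpha, then dosed 24 h at 37C without doxycycline; fixed, Hoechst-stained, GFP intensity by laser scanning cytometry, normalized to DMSO (0%) and 57.5 uM 5-azacytidine (100%).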
A general note: qHTS replaces the single test concentration by a dilution series.
Turning to `CCN(CCO)CCCC(C)Nc1ccnc2cc(Cl)ccc12` (configuration not stated), the activation is 3.35% (inactive) and 25.7% (inactive) and 0.955% (inactive).
For `CCCCc1oc2ccc(NS(C)(=O)=O)cc2c1C(=O)c1ccc(OCCCN(CCCC)CCCC)cc1`, the activation is 2.56% (inactive).
Turning to `Cn1cncc1C(N)(c1ccc(Cl)cc1)c1ccc2c(c1)c(-c1cccc(Cl)c1)cc(=O)n2C` (configuration not stated), the Potency is 26.9 µM (active).
`CC(C)(C)c1cc(C(=O)O)c(NC(=O)Nc2ccc3[nH]ncc3c2)s1`: the activation is 7.87% (inactive) and -13.8% (inactive).
Same read-out and setting: under `O=C(c1cc(Cc2n[nH]c(=O)c3ccccc23)ccc1F)N1CCN(C(=O)C2CC2)CC1` stands 8.16% (inactive) and -16.2% (inactive); under `CCC(CC)C(c1ccc(Nc2nc3ccccc3s2)cc1)n1cncn1` (configuration not stated), 17.2% (inactive).
The same measure, in the same setting: in the case of `Cc1cc(C(=O)N2CCN(c3cccc(Cl)c3)CC2)n(-c2ccccc2)n1` it was -1.43% (inactive); in that of `COc1ccc(CCC(=O)Nc2nc3ccc(Cl)cc3s2)cc1OC`, 9.8% (inactive) and 1.91% (inactive).
Same read-out and setting: under `CNC(=O)c1cccc(-c2ccc3c(N4CCOC[C@@H]4C)nc(N4CCOC[C@@H]4C)nc3n2)c1` stands 20% (inactive); under `Clc1cccc(-n2nnnc2NCc2ccccc2Oc2ccccn2)c1Cl`, -7.52% (inactive) and 10.5% (inactive).
Regarding `O=C(C(c1ccccc1)c1ccccc1)N1CCN(CC(O)COc2cccc3ncccc23)CC1` (configuration not stated), the activation is 4.77% (inactive).
Same read-out and setting: under `OC[C@H]1O[C@@H](Oc2cc(O)cc(/C=C/c3ccc(O)cc3)c2)[C@H](O)[C@@H](O)[C@@H]1O` stands -6.21% (inactive).
